High-throughput results as filed in PubChem BioAssay.
Sampled rows, rich in hits. Any-hit rate of the full collection: about 4.1%.
hcDAF-12 act: activators of H. contortus DAF-12 nuclear receptor | HEK293 hcDAF-12 lit1-tk-luc reporter, luminescence; 0% DMSO, 100% Δ7-dafachronic acid | activation, % at 6.8 µM | actives 1.4% (n = 370,000);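 active = activation above the mean of all tested compounds plus 3 SD, cut at about 5.5% in these data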;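 also: 100% = response to 3 µM Δ7-dafachronic acid high control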
hgDAF12 agonist: activates the H. glycines DAF-12 receptor ligand-binding domain | HEK293 GAL4-hgDAF12 UAS-luciferase reporter, agonist luminescence; normalized to butyrate control | activation, % at 6.8 µM | actives 1.8% (n = 370,000) | AID 687014;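 active = activation above a cutoff set at the mean of all screened compounds plus 3 SD, cut at about 10% in these data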;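 also: 0% = DMSO wells and 100% = sodium butyrate wells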
ssDAF12 agonist: activates DAF-12 receptor from parasite S. stercoralis; HEK293 ssDAF-12/GRIP1 lit1-tk-luc reporter, luminescence; % of 3 µM dafachronic acid response; activation, % at 6.8 µM; actives 1% (n = 370,000); AID 652126;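 active = activation above the mean over all tested compounds plus 3 SD, cut at about 0.9% in these data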;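 also: 0% = DMSO-only wells and 100% = 3 µM delta7-dafachronic acid wells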
DAX1 inh-1: blocks DAX1 repression of SF-1 activated StAR promoter. AID 652010. actives 1.1% (n = 370,000). inhibition, % at 6.8 µM. HEK293T StAR-luciferase reporter, SF-1/DAX-1 repression relief;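 active = inhibition above the mean over all tested compounds plus 3 SD, cut at about 3.6% in these data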;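 also: 0% = DAX-1 cells with DMSO and 100% = cells lacking DAX-1 with DMSO; higher inhibition means more luminescence from relief of DAX-1 repression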
DAX1 inh-2: NR0B1 (DAX1) inhibition. actives 0.99% (n = 340,000). inhibition, % at 6.75 µM. AID 504766. P51843. HEK293 Gal4-DAX1 luciferase reporter, luminescence;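 active = inhibition above the mean over all tested compounds plus 3 SD, cut at about 4.2% in these data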;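 also: 0% = DAX1-transfected cells with DMSO and 100% = empty-vector control cells with DMSO; inhibition shows as a rise in luminescence from relieved DAX1 repression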
Target sequence (P51843 207-470 limits assumed): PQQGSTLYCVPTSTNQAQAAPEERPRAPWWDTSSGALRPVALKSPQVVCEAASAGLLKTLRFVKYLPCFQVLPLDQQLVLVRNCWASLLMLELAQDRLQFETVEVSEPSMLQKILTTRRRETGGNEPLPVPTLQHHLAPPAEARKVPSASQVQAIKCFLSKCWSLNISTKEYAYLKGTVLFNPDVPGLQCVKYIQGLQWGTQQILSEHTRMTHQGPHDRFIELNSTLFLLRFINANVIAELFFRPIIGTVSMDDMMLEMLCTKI
The depositor's hits bear a star; . = not tested or not shown.

SMILES	hcDAF-12 act	hgDAF12 agonist	ssDAF12 agonist	DAX1 inh-1	DAX1 inh-2
COc1ccc(C2CC(=O)C(c3ccc(C)cc3)=CN2Cc2ccccc2)cc1 (stereo unspecified)	-2.7	2.7	-1.0	-0.6	.
CCn1c(SCC#N)nc2ccccc2c1=O	-1.3	-2.1	-1.0	-0.1	5.2*
O=[N+]([O-])c1ccc(/C=N/Nc2ccc3ccccc3c2)o1	6.4*	4.3	-0.1	-1.5	1.5
Cc1ccc(NC(=O)Nc2cccs2)cc1	5.4	10.7*	-0.1	1.4	0.4
CC(=O)c1ccc(Nc2cc(C)nc3c(C)cccc23)cc1	3.2	11.2*	-0.8	-0.3	0.3
Cn1cc(CN2CCCC(CO)(Cc3ccccc3)C2)c2ccccc21 (stereo unspecified)	-1.9	0.8	-1.1	0.4	4.9*
c1ccc(N/N=C(\Cc2nc3ccccc3[nH]2)c2ccccc2)cc1	4.3	7.7	-0.6	0.6	0.8
COc1ccccc1N1CCN(C(=O)CCC(=O)O)CC1	-2.3	0.8	-0.8	0.9	5.5*
CC1=NN(c2ccccc2)C(=O)C1C(=O)c1cc([N+](=O)[O-])cc([N+](=O)[O-])c1 (stereo unspecified)	0.0	3.5	-0.6	0.0	-0.2
CC(=O)N1CCN(c2ccc(NCc3ccc(F)cc3)cc2)CC1	-1.2	-2.0	-1.7	-1.7	3.4
C=CCn1c(COc2ccc(C)cc2)nnc1SCc1ccc([N+](=O)[O-])cc1	-1.0	-2.1	-2.3	-1.9	.
CN(C)c1ccc(N=Nc2ccccc2C(=O)OCC(=O)N2CCCC2)cc1	-1.1	3.7	-2.0	0.1	0.0
CCCCN(C(=O)C(C)Oc1cccc(Cl)c1)c1c(N)n(CCC)c(=O)[nH]c1=O (stereo unspecified)	-1.0	1.6	-1.1	-1.0	0.3
CC(=O)N(O)c1ccc(C=Cc2ccccc2)cc1	4.3	5.5	-0.9	-0.4	.
O=C(COC(=O)CSc1ccc(F)cc1)NCCCc1ccccc1	-0.8	4.7	1.1*	-0.8	-0.6
Nc1ccn([C@@H]2O[C@H](C(=O)N3CCCN(Cc4ccccc4F)CC3)[C@@H](O)[C@H]2O)c(=O)n1	-0.7	3.4	-0.8	-0.2	.
Cc1ccsc1C1Nc2ccccc2-c2nc3ccccc3n21 (stereo unspecified)	2.0	10.8*	-0.2	1.9	0.8
O=C(Cc1c[nH]c2ccccc12)Nc1ccc(Nc2cccnc2)c(-c2ccc(F)c(F)c2)c1	0.1	-5.6	-1.0	-3.4	.
O=C(Nc1ccccc1)c1cc(-c2ccccc2Cl)no1	0.6	9.5	-0.2	3.0	4.3*
CCCC(CCC(=O)Nc1cccc([N+](=O)[O-])c1)C(=O)O (stereo unspecified)	-0.5	-0.6	-0.9	0.2	3.0
COc1cccc(C(=O)OCC(=O)c2c[nH]c3ccccc23)c1OC	4.2	4.4	0.3	0.7	3.2
CNC(=O)NC(=O)COC(=O)CCCOc1ccc(OC)cc1	-1.3	-0.2	-0.6	0.2	5.6*
CCN1CCN(c2nnc(-c3ccccc3)c3ccccc23)CC1	1.4	-0.8	-1.3	0.1	-2.1
O=C(Nc1cccc(C(F)(F)F)c1)Nc1nnc([C@@H]2C[C@H](O)[C@@H](CO)O2)s1	-2.0	10.5*	-0.3	-0.3	.
CC(=O)c1ccc(N2CCN(C(=O)[C@H](C)NC(=O)c3ccccc3Cl)CC2)cc1	-0.7	-0.5	-0.7	0.8	6.0*
SMILES	hcDAF-12 act	hgDAF12 agonist	ssDAF12 agonist	DAX1 inh-1	DAX1 inh-2
CCN(CC)C(=O)c1cn(CCC#N)nc1-c1ccc2ccccc2c1	-1.6	-3.1	-0.8	-0.3	1.6
O=C1Nc2ccccc2/C1=N\N=C\c1ccc(O)c(O)c1	3.3	-0.3	-0.6	-0.2	4.5*
CN(Cc1ccccc1F)C(=O)C1CCCN(c2ncccn2)C1 (stereo unspecified)	-1.8	2.6	-1.0	-0.8	.
CC(C)(Oc1ccc(Cl)cc1)C(=O)O	-2.7	-3.5	-2.1	-0.7	0.9
COc1cc2c(c(OC)c1OC)-c1ccc(NCc3ccccc3)c(=O)cc1C(NC(C)=O)CC2 (stereo unspecified)	-0.4	-5.0	-1.2	4.0*	-0.1
Cc1ccc(N(CC(=O)Nc2ccc(-c3nc4ccc(C)cc4s3)cc2)S(C)(=O)=O)cc1	4.0	11.8*	0.9*	4.4*	0.7
O=C(Cc1ccccc1)N1CCC2(CC1)NCCc1[nH]cnc12	1.1	-3.8	-1.1	0.9	0.6
C[C@@H]1OC(C2CCCCC2)N(C)[C@H]2C[C@H]3c4[nH]c5cccc(-c6ccccc6)c5c4CCN3C[C@@H]12 (stereo partly specified)	-0.3	0.0	-0.5	-1.2	.
CCN(CC)c1ccc(NC(=O)C2CCCC2)cc1	-0.2	1.9	-1.2	0.4	4.6*
O=C1NC(Cc2ccccc2)c2nc3cc(Cl)ccc3c(=O)n2-c2ncccc21 (stereo unspecified)	-0.9	-2.2	-0.7	0.5	-0.1
CCN(CC)c1nc(C)nc2c1nnn2Cc1ccccc1	-1.8	-4.4	-1.7	0.3	.
CC(=O)Nc1cc2c(cc1Br)-c1ccccc1C2	6.2*	10.6*	-0.3	2.0	0.9
CC1(c2ccncc2)Nc2ccccc2-c2nc3ccccc3n21 (stereo unspecified)	2.1	11.7*	-0.8	0.6	1.3
Cc1ccc(NC(=O)NC2CCCCC2)cc1Cl	1.9	12.4*	0.2	1.9	3.5
COc1ccccc1-c1nc2s/c(=C\c3cccs3)c(=O)n2n1	2.2	0.9	-0.3	-0.2	1.9
CC(C)CN1C(=O)C[C@]2(C(=O)N(C)c3ccc(NS(=O)(=O)c4ccc(F)cc4)cc32)C1c1ccccc1 (stereo partly specified)	0.6	2.2	-1.0	-1.3	.
O=C(O)CN1C(=O)C2(OCCO2)c2cc(Br)ccc21	-0.6	1.7	-0.6	-0.2	5.2*
CC1CC(=O)C2=C(C1)Nc1ccccc1N=C2 (stereo unspecified)	-1.7	4.7	-0.8	0.0	0.2
Oc1ccc(Cl)cc1C1=NNC(c2cccs2)C1 (stereo unspecified)	5.7*	14.1*	0.3	0.6	3.8
CN(C)N1C(N)=C(C#N)C(c2cccs2)C2=C1CC(C)(C)CC2=O (stereo unspecified)	-0.4	-3.1	2.0*	0.4	.
Oc1ccc(C=Nc2ccccc2-c2nc3ccccc3[nH]2)c(O)c1	1.9	9.0	-1.0	2.2	-0.1
c1csc(-c2nc(CN3CCSCC3)cs2)c1	4.9	12.4*	-0.1	2.1	-0.1
O=C(CCc1ccccc1)N[C@H]1[C@@H](OC(=O)c2cnccn2)CCC[C@]12C(=O)N(Cc1ccccc1)c1ccccc12	-0.9	-1.2	-0.8	-0.1	.
Cc1ccc(NC(=O)C(=O)c2ccc(C)cc2)cc1	2.7	12.4*	0.0	2.1	1.3
